NADH coupling: inhibitors of PK/LDH coupling enzymes, profiling panel, artefact control, biochemical, MLSMR library. coupled PK/LDH NADH assays, four targets. IC50, µM (top dose mostly 10 µM), for the others: at the highest dose inhibition. hit rate 0.02% among 65,000. AID 774, 2007;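 active = single-dose screening hits from any of four coupled enzyme assays that gave an IC50 when retested across doses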;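 also: the DPM-DC format reads NADH fluorescence rather than 340 nm absorbance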
PMK inhibit: S. pneumoniae PMK inhibitors, primary screen, biochemical, mevalonate pathway, pilot trial included; phosphomevalonate kinase (Streptococcus pneumoniae D39); purified PMK, PK/LDH-coupled NADH absorbance 340 nm; inhibition, % at 10 µM; hit rate 0.49% among 65,000;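 active = top-ranked compounds by inhibition in the single 10 µM screen, taking a fixed number of the strongest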;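 also: 0% = full reaction with DMSO carrier and 100% = background rate without enzyme reaction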
A340 absorber: compound light absorbance at 340 nm, profiling panel, artefact control, biochemical, MLSMR library, data from PS, PMK, MK assays. compound absorbance at 340 nm, fold over control. fold change at 10 µM. 65,000 tested, under 10 active. AID 708, 2007;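 active = at 10 µM dose, initial 340 nm absorbance at least 2 fold that of control wells; inactive = change under 2 fold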;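 also: initial absorbance extrapolated from kinetic A340 decline of NADH oxidation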
MK inhibit: S. pneumoniae MK inhibitors, primary screen, biochemical, PK/LDH-coupled NADH absorbance | mevalonate kinase [Streptococcus pneumoniae D39] | purified MK, PK/LDH-coupled NADH absorbance 340 nm | inhibition, % at 10 µM | hit rate 0.48% among 65,000 | AID 555, 2006;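 active = ranked among the strongest by inhibition in the single 10 µM screen, a fixed top-ranked set picked for dose follow-up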
Autofluor 339: intrinsic fluorescence of library compounds, ex339/em460 – biochemical, MLSMR library, data from DPM-DC assay, artefact control, profiling panel; compound autofluorescence, ex339/em460 nm, NADH buffer; hits give high values; 1 = no-compound wells, NADH background; fluorescence fold increase at 10 µM; hit rate 5.5% among 65,000;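 active = at 10 µM, mean starting fluorescence two-fold or more over control wells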;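 also: signal is the first read of a kinetic run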
Spn DPM-DC inh: S. pneumoniae DPM-DC inhibitors, primary screen, biochemical, PK/LDH-coupled NADH fluorescence; diphosphomevalonate decarboxylase (Streptococcus pneumoniae D39); purified DPM-DC; calls only at 10 µM; hit rate 0.49% among 65,000; AID 556, 2006;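 active = the 320 compounds with the highest percent inhibition in the single-dose primary screen, excluding strongly autofluorescent ones, cut at about 32% in these data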;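 also: kinetic rate of NADH fluorescence loss reporting ADP formed by the decarboxylase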
Starred values were filed as active, the others as inactive; i = inactive; / = no result given; + = active, no number. Shown are actives, neighbours in structure and some others; about 6.8% of the full set was active somewhere.

SMILES	NADH coupling	PMK inhibit	A340 absorber	MK inhibit	Autofluor 339	Spn DPM-DC inh
COc1cc(OC)c(NC(=O)c2ccco2)cc1Cl	11%	5	0.99	9	1	i
Cc1cc2nc(-c3ccc(SCC(=O)N4CCOCC4)nc3)[nH]c2cc1C	5%	3	1.1	7	2.2*	/
CCOC(=O)N1CCN(C(=O)c2cnn3c(C)c(Cc4ccc(C)cc4)c(C)nc23)CC1	9%	15	1	3	4.1*	/
CC(=O)c1cccc(NC(=O)c2cc(C(C)C)on2)c1	1%	0	1.1	4	1.1	i
COc1ccc(OC)c(-n2c(SCC(=O)NCc3ccco3)nnc2-c2c[nH]c3ccccc23)c1	6%	9	1.1	10	1.1	i
CCOC(=O)c1cc(-c2cc3ccccc3o2)nc2c1c(=O)[nH]c(=O)n2CCOC	9%	15	1.1	2	5.1*	/
COCCn1c(SCC(=O)N2CCN(c3ccccc3)CC2)nc2c(c1=O)SC(C)C2 (centres undefined)	6%	18	1.2	0	1	i
COCC(=O)N(C)c1nnc(-c2cnc(C)cn2)s1	15%	32*	1	0	1.6	i
Cc1cc(C)c2c(N)c(C(=O)NCc3ccco3)sc2n1	10%	4	1.1	15	2.1*	/
Cc1c2c(nc3c(C(=O)NC4CCCC4)cnn13)CCCC2	12%	23	1	0	4.9*	/
COc1cc2c(cc1OC)CN(Cc1ccc(OC)c(C)c1OC)CC2	15%	0	1.1	46*	1.1	i
COC(=O)c1ccc(CNC(=O)CSc2nc3sc(C)c(C)c3c(=O)n2C)o1	2%	10	1	8	1	i
CCOc1ccccc1Oc1coc2cc(O)ccc2c1=O	8%	16	1.1	0	4.7*	/
COc1ccc2oc(=O)cc(C)c2c1	5%	16	1	0	2.6*	i
CCOC(=O)CCn1cc(F)c(=O)n(Cc2ccccc2)c1=O	4%	6	1	7	1.1	i
CCOC(=O)c1ccccc1NC(=O)C1COc2ccccc2O1 (centres undefined)	6%	10	1	7	1.1	i
C=CCn1c(=O)n(CCOC)c(=O)c2sc3ccccc3c21	3%	11	1	7	2.4*	/
COC(=O)c1cn(-c2ccccc2)nc1C(=O)OC	5%	19*	0.97	2	1	i
CCCCS(=O)(=O)C(=C1Nc2ccccc2N1)S(=O)(=O)CCCC	15%	26*	1.1	13	1.2	i
COc1ccc(-c2[nH]c(-c3cccc(OC)c3)nc2SCC(=O)NCc2ccco2)cc1	6%	17	0.99	4	1.7	i
Cn1c(-c2ccccc2)c(CCO)c2ccccc21	2%	0	0.99	0	1.4	i
CCOC(=O)c1c(C)[nH]c(C)c1C(=O)CSc1nnc(-c2ccco2)n1Cc1ccccc1	8%	19	1	4	1.1	i
O=C(NCc1cccnc1)C1c2ccccc2C(=O)N1Cc1ccco1 (centres undefined)	2%	3	1	0	1.1	i
CCOC(=O)c1nc(N)c(C(=O)OCC)[nH]1	3%	0	1.1	6	2.3*	/
Cc1nc(Nc2ncc3c(n2)CCCC3=O)nc2ccccc12	2%	0	1.1	6	1.1	i
SMILES	NADH coupling	PMK inhibit	A340 absorber	MK inhibit	Autofluor 339	Spn DPM-DC inh
Cn1c(=O)c2c(SCC(=O)NCc3ccco3)nc(CC(C)(C)C)nc2n(C)c1=O	1%	0	1	4	1.1	i
Cc1nn(-c2ccc(F)cc2)c(C)c1NS(=O)(=O)c1ccc(Cl)cc1	4%	12	0.97	0	1	i
CCN1CCN(C(=O)c2cn(CCOC)c(=O)c3c2c2ccccc2n3C)CC1	7%	11	1	0	2.8*	i
Oc1cccc(/C=N/c2c(-c3ccco3)nc3ccccn23)c1	13%	21	1.1	5	2.1*	/
CC(=O)c1ccc(NS(=O)(=O)Cc2ccccc2)cc1	4%	2	1.1	5	1	i
CCn1c(SCC(=O)NC2CCCCC2)nnc1-c1cccs1	7%	10	0.98	11	1.1	i
c1ccc(-c2cnnc(SCc3cn4cccnc4n3)n2)cc1	6%	9	1.1	9	1	i
Cn1nc(-c2ccc(Cl)cc2)c2cc(C(=O)NCC3CCCO3)sc21 (centres undefined)	5%	8	1.1	2	2.1*	/
COc1ccc(-c2coc3c(CN4CCCCC4)c(O)c(CN4CCCCC4)c(O)c3c2=O)cc1	3%	26*	1	0	1	i
CCCc1nc2oc3c(NCCOCCO)ncnc3c2c2c1COC(C)(C)C2	6%	2	1	9	3.6*	/
O=C(NCc1cccnc1)c1ccc2c(=O)n(CCCN3CCCC3=O)c(=S)[nH]c2c1	24%	13	1.1	6	0.47	+
N#Cc1nc(-c2ccc(OCc3ccccc3)cc2)oc1NCCCn1ccnc1	14%	15	1	12	4*	/
CCCCCC(=O)OC(CN1CCCCC1)CN1CCCC1=O (centres undefined)	7%	15	0.99	7	1.1	i
COc1ccc(Cc2noc(-c3ccc(C)cc3)n2)cc1	1%	0	1.1	0	1.1	i
Cc1nc(C)n(C(C)CC(=O)O)n1 (centres undefined)	1%	0	0.99	3	1	i
CCOc1cc2[nH]c(=O)n(CCC(=O)N3CCN(c4ccccc4OC)CC3)c(=O)c2cc1OCC	5%	8	1.1	7	1.3	i
COc1ccc(-n2c(Cn3c(=O)sc4ccccc43)nnc2SCC(=O)N2CCOCC2)cc1	3%	4	1.1	5	1	i
COc1ccc(-c2nc(C#N)c(NC(C)C)o2)cc1	3%	6	1.1	0	2.3*	/
COc1ccc(-c2cc3ccc(OCc4nn[nH]n4)cc3oc2=O)cc1OC	7%	9	1.2	0	1.8	i
CC(C)CCNC(=O)C(c1ccco1)N(Cc1ccccc1)C(=O)c1snc(C(N)=O)c1N (centres undefined)	15%	15	1	13	1.9	i
CCOC(=O)C1CCN(c2cc(C)nc3cc(-c4cccc(F)c4)nn23)CC1	5%	18	0.98	4	2.6*	/
